Reference: PubChem BioAssay (NCATS)
Inconclusive results are not listed. Where a call stands in place of a potency, no number is given. Calls of active or inactive are those of the source. Calls come from the whole dose curve; as a rule, active = well fitted cell-killing curve with a large enough effect; inconclusive = small, poorly fitted or top-dose-only effect, or effect the other way; inactive = no such curve, though single readings can be large or run the other way.

Test: Quantitative High-Throughput drug screen in 47 multiple myeloma cell lines against the NCATS MIPE library collection: KMS28PE_JCRB cell viability assay (AID 1918983); note: nearly all actives have a fitted effect of over 35% in size
Conditions: KMS28PE multiple myeloma viability, CellTiter-Glo ATP, 48 h; series mostly up to 45.8 µM
Method in brief: (§1)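 500 cells/well per myeloma line exposed to pinned MIPE 4.0 compounds for 48 h at 37 °C, 5% CO2. Viability read as ATP by CellTiter-Glo luminescence, normalised to DMSO-only (100%) and media-only (0%) wells.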
Potency is the fitted concentration of half-maximal effect.

Structure (SMILES) | Potency
Nc1cccc2c1C(=O)N(C1CCC(=O)NC1=O)C2=O (stereo not given) | 0.0833 µM (active)
N#Cc1cc(NC(=O)Nc2nnc(-c3ccncc3)s2)ccc1-c1cn[nH]c1 | 16.6 µM (active)
COC(=O)[C@@H]1[C@H]2C[C@@H]3c4[nH]c5ccccc5c4CCN3C[C@@H]2CC[C@@H]1O | inactive
C#Cc1cccc(Nc2ncnc3cc(OCCOC)c(OCCO)cc23)c1 | 18.7 µM (active)
C[N+](C)([O-])CCNc1ccc(NCC[N+](C)(C)[O-])c2c1C(=O)c1c(O)ccc(O)c1C2=O | inactive
O=C1c2c(O)cccc2[C@@H]([C@@H]2O[C@H](CO)[C@@H](O)[C@H](O)[C@H]2O)c2cc(CO)cc(O)c21 | inactive
C[C@@H]1C(=O)O[C@H]2CC34[C@H]5C[C@@H](C(C)(C)C)C36[C@H](OC(=O)[C@@H]6O)O[C@@]4(C(=O)O5)[C@]21O (stereo not given in full) | inactive
CCCNC(=O)[C@H]1O[C@H]1C(=O)N[C@H](C(=O)N1CCC[C@@H]1C(=O)OC)C(C)CC (stereo not given in full) | 7.43 µM (active)
COc1cc(C(C)C)c(Oc2cnc(NC(CO)CO)nc2N)cc1I | inactive
CCN(CC)CCCCNc1ncc2c(n1)N(C)C(=O)N(c1c(Cl)c(OC)cc(OC)c1Cl)C2 | 10.5 µM (active)
Cc1cc(-c2nnc3n2CCCCC3)c(C)n1-c1ccccc1 | inactive
COc1cc(CCc2cc(NC(=O)c3ccc(N4C[C@@H](C)N[C@@H](C)C4)cc3)n[nH]2)cc(OC)c1 | 13.2 µM (active)
c1coc(CNc2ncnc3nc[nH]c23)c1 | inactive
CC(=O)N1CCN(c2ccc(OCc3nn(C)c(C)c3-c3cccc4c(CCCOc5cccc6ccccc56)c(C(=O)O)n(Cc5cccnc5)c34)cc2)CC1 | 16.6 µM (active)
CC(=O)N[C@H]1[C@@H]([C@H](O)[C@H](O)CO)OC(C(=O)O)=C[C@@H]1N=C(N)N | inactive
C[C@H](CCC(=O)O)[C@H]1CC[C@H]2[C@@H]3[C@H](O)C[C@@H]4C[C@H](O)CC[C@]4(C)[C@@H]3CC[C@]12C | inactive
CNC(=O)c1cccc(-c2ccc3c(N4CCOC[C@H]4C)nc(N4CCOC[C@H]4C)nc3n2)c1 | 0.0187 µM (active)
CON=C(C(=O)N[C@@H]1C(=O)N2C(C(=O)O)=C(CSC(=O)c3ccco3)CS[C@H]12)c1csc(N)n1 | inactive
CC[C@H]1OC(=O)[C@H](C)[C@@H](O[C@H]2C[C@@](C)(OC)[C@@H](O)[C@H](C)O2)[C@H](C)[C@@H](O[C@@H]2O[C@H](C)C[C@H](N(C)C)[C@@H]2O)[C@](C)(OC)C[C@@H](C)C(=O)[C@H](C)[C@@H](O)[C@]1(C)O | inactive
COc1cc(C[C@@H](CO)[C@H](CO)Cc2ccc(O)c(OC)c2)ccc1O | inactive
COC(=O)[C@@H]1CC2=CC(=O)CC[C@]2(C)[C@@]23O[C@@H]2C[C@@]2(C)[C@H](CC[C@@]24CCC(=O)O4)[C@@H]13 | inactive
C[C@@H](NCc1cc2ccccc2[nH]1)c1cccc2ccccc12 | inactive
CC1=C(C(=O)Nc2cc3cn[nH]c3cc2F)C(c2ccc(Cl)cc2F)N=C(c2ccnc(Cl)c2)N1 (stereo not given) | 20.9 µM (active)
C=C1C(=CC=C2CCC[C@]3(C)[C@@H]([C@H](C)CCCC(C)(C)O)CC[C@@H]23)C[C@@H](O)C[C@@H]1O | 33.2 µM (active)
COC1=C(OC)C(=O)C(CC=C(C)CCC=C(C)CCC=C(C)CCC=C(C)CCC=C(C)CCC=C(C)CCC=C(C)CCC=C(C)CCC=C(C)CCC=C(C)C)=C(C)C1=O | inactive
C[C@H]1COc2c(N3CCN(C)CC3)c(F)cc3c(=O)c(C(=O)O)cn1c23 | inactive
CC(=O)O[C@H]1C[C@@H]2CC[C@H]3[C@H]4C[C@H]([N+]5(C)CCCCC5)[C@@H](OC(C)=O)[C@@]4(C)CC[C@@H]3[C@@]2(C)C[C@H]1N1CCCCC1 | 0.332 µM (active)

Test: Quantitative High-Throughput drug screen in 47 multiple myeloma cell lines against the NCATS MIPE library collection: L363_DSMZ cell viability assay (AID 1918984); note: nearly all actives have a fitted effect of over 40% in size
Conditions: L363 myeloma viability, CellTiter-Glo ATP luminescence, 48 h; series mostly up to 45.8 µM
Method in brief: as §1

Structure (SMILES) | Potency
Nc1cccc2c1C(=O)N(C1CCC(=O)NC1=O)C2=O (stereo not given) | inactive
CC(C)[C@H](CO)Nc1nc(Nc2cccc(Cl)c2)c2ncn(C(C)C)c2n1 | inactive
COc1cc(OC)c(NC(=O)Nc2cc(C)on2)cc1Cl | inactive
COC(=O)[C@@H]1[C@H]2C[C@@H]3c4[nH]c5ccccc5c4CCN3C[C@@H]2CC[C@@H]1O | inactive
C#Cc1cccc(Nc2ncnc3cc(OCCOC)c(OCCO)cc23)c1 | 0.372 µM (active)
C[N+](C)([O-])CCNc1ccc(NCC[N+](C)(C)[O-])c2c1C(=O)c1c(O)ccc(O)c1C2=O | inactive
CCCNC(=O)[C@H]1O[C@H]1C(=O)N[C@H](C(=O)N1CCC[C@@H]1C(=O)OC)C(C)CC (stereo not given in full) | 8.33 µM (active)
CC(=O)O[C@H]1C[C@@H]2CC[C@H]3[C@H]4C[C@H]([N+]5(C)CCCCC5)[C@@H](OC(C)=O)[C@@]4(C)CC[C@@H]3[C@@]2(C)C[C@H]1[N+]1(C)CCCCC1 | inactive
CCN(CC)CCCCNc1ncc2c(n1)N(C)C(=O)N(c1c(Cl)c(OC)cc(OC)c1Cl)C2 | inactive
NC(=O)c1ncn([C@@H]2O[C@H](CO)[C@@H](O)[C@@H]2O)c1O | inactive
CC(O)(C#Cc1ccc2c(c1)N(c1nc(N)ncc1Cl)CC2)c1nccs1 (stereo not given) | 16.6 µM (active)
c1coc(CNc2ncnc3nc[nH]c23)c1 | 11.8 µM (active)
O=C(CN1C(=O)C2(CCCC2)NC[C@H]1c1cc(F)cc(F)c1)Nc1ccc2c(c1)C[C@@]1(C2)C(=O)Nc2ncccc21 | inactive
CC(=O)N1CCN(c2ccc(OCc3nn(C)c(C)c3-c3cccc4c(CCCOc5cccc6ccccc56)c(C(=O)O)n(Cc5cccnc5)c34)cc2)CC1 | 1.18 µM (active)
NC1=N[C@H]2[C@H](CS[C@H]2CCCCC(=O)O)N1 | inactive
CC(=O)N[C@H]1[C@@H]([C@H](O)[C@H](O)CO)OC(C(=O)O)=C[C@@H]1N=C(N)N | inactive
C[C@H](CCC(=O)O)[C@H]1CC[C@H]2[C@@H]3[C@H](O)C[C@@H]4C[C@H](O)CC[C@]4(C)[C@@H]3CC[C@]12C | inactive
CNC(=O)c1cccc(-c2ccc3c(N4CCOC[C@H]4C)nc(N4CCOC[C@H]4C)nc3n2)c1 | 0.0118 µM (active)
CC[C@H]1OC(=O)[C@H](C)[C@@H](O[C@H]2C[C@@](C)(OC)[C@@H](O)[C@H](C)O2)[C@H](C)[C@@H](O[C@@H]2O[C@H](C)C[C@H](N(C)C)[C@@H]2O)[C@](C)(OC)C[C@@H](C)C(=O)[C@H](C)[C@@H](O)[C@]1(C)O | inactive
COc1cc(C[C@@H](CO)[C@H](CO)Cc2ccc(O)c(OC)c2)ccc1O | 5.9 µM (active)
CC1=C(C(=O)Nc2cc3cn[nH]c3cc2F)C(c2ccc(Cl)cc2F)N=C(c2ccnc(Cl)c2)N1 (stereo not given) | 18.7 µM (active)
C[C@H]1COc2c(N3CCN(C)CC3)c(F)cc3c(=O)c(C(=O)O)cn1c23 | inactive
CC(=O)O[C@H]1C[C@@H]2CC[C@H]3[C@H]4C[C@H]([N+]5(C)CCCCC5)[C@@H](OC(C)=O)[C@@]4(C)CC[C@@H]3[C@@]2(C)C[C@H]1N1CCCCC1 | inactive
